Screening data as filed in PubChem BioAssay.
Sfp inh: blocks B. subtilis Sfp PPTase activity. AID 1490. Potency, µM, for the others: largest response in the series, negative = inhibition, most hits filed as inhibitors. Q9F4F7. 310,000 tested, 3.5% active. Biochemical Sfp PPTase activity, qHTS;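 further: the enzyme is Sfp with the accession as filed and its product quenches rhodamine fluorescence; 0% = enzyme reaction without inhibitor and -100% = no enzyme wells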
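Step 1, compound plus 15 nM Sfp-PPTase, 15 min, room temperature. Step 2, add rhodamine-CoA (5 uM) and BHQ-2-YbbR (12.5 uM). Step 3, read 525/598 nm fluorescence at 0 and 30 min.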
L3MBTL1 block: inhibitors of human L3MBTL1 | Q9Y468 | AlphaScreen L3MBTL1–H3K9me1 peptide binding | Potency, µM (top dose mostly 57.1 µM), for the others: top-dose activity, negative = inhibition, actives largely listed as inhibitors | 230,000 tested, 0.66% active | AID 485360; further: on the % scale 0 is the no-effect control and ±100 the full control effect; nearly all actives have a fitted effect of over 60% in size
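Displacement of a biotinylated histone H3(1-15) peptide monomethylated at Lys9 (75 nM) from L3MBTL1 (50 nM) was measured by AlphaScreen after a 30 min room-temperature compound incubation; cefsulodin titration served as intraplate control.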
HP1b chromo inh: HP1-beta chromodomain-methylated histone interaction inhibition; P83916; AlphaScreen HP1-beta / biotin-H3K9me3 peptide binding; Potency, µM (titrated, usually from 114 µM), without a hit: at the highest dose activity change, negative = inhibition, most hits filed as inhibitors; 390,000 tested, 0.56% active; further: nearly all actives have a fitted effect of over 70% in size
Target sequence (P83916 whole entry, looked up): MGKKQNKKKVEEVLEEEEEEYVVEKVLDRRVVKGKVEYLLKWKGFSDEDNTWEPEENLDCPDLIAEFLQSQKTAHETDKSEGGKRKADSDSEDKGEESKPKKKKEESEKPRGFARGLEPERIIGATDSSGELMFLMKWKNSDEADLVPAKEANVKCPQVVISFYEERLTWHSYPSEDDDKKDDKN
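HP1-beta protein (50 nM final) preincubated 30 min at room temperature with biotinylated H3(1-18)K9me3 peptide (50 nM) in PBS pH 7.4, 0.01% Tween-20, then compound added for 30 min. AlphaScreen streptavidin donor/nickel chelate acceptor beads (10 ug/mL final), 30 min dark, luminescence read.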
JMJD2A Tudor: JMJD2A Tudor domain (human) inhibition; O75164; AlphaScreen JMJD2A-Tudor / H3K4me3 peptide binding; Potency, µM (series often up to 114 µM), for the others: at the top dose activity change, negative = inhibition, actives largely listed as inhibitors; 390,000 tested, 4.4% active; AID 504339; further: on the % scale 0 is the no-effect control and ±100 the full control effect; nearly all actives have a fitted effect of over 50% in size
G9a block: blocks human histone lysine methyltransferase G9a. Q96KQ7. Potency, µM (titrated, usually from 102 µM), for inactives: at the top dose activity, negative = inhibition, actives largely listed as inhibitors. AID 504332. 350,000 tested, 8.8% active. G9a H3K9 monomethylation, AlphaScreen, 2 h; further: on the % scale 0 is the no-effect control and ±100 the full control effect; nearly all actives have a fitted effect of over 75% in size
Target sequence (Q96KQ7 913-1193 limits assumed): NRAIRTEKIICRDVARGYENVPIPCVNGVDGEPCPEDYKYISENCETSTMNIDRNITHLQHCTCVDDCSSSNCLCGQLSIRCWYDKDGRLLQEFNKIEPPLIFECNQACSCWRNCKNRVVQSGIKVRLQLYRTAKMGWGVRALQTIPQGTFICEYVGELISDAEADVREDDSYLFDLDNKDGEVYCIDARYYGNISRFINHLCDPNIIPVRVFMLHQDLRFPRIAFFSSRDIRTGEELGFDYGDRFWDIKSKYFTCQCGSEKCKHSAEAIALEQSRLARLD
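Readings reflect AlphaScreen signal from monomethyl-H3K9 antibody detection. HMT at 20 nM; substrate b-H3K9 500 nM; cofactor SAM 20 uM; 2 h RT reaction; compounds tested as titrations in qHTS with 15 min preincubation.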
BAZ2B block: BAZ2B (human) inhibition; Q9UIF8; AlphaScreen BAZ2B-H3K14Ac peptide displacement; Potency, µM (highest dose often 114 µM), without a hit: at the top dose activity change, negative = inhibition, usual class: inhibitors; 360,000 tested, 4.4% active; further: on the % scale 0 is the no-effect control and ±100 the full control effect; nearly all actives have a fitted effect of over 60% in size
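In this displacement format the biotinylated H3(5-23) peptide acetylated at Lys14 serves as ligand at 50 nM, with BAZ2B at 50 nM in PBS pH 7.4 containing 0.01% Tween-20. Donor and acceptor beads are 10 ug/mL final.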
Starred values were filed as active, the others as inactive; ? = inconclusive; . = no result shown; [ ] = another dose, or the depositor's remark. A selection: hits, their analogues and other compounds. The true share with any hit is near 12%. The call rests on the fitted dose curve; in most records, active means well fitted curve in the direction sought with a large enough effect; inconclusive means small, poorly fitted or top-dose-only effect, or another doubt; inactive means no such curve, though single readings can be large; an effect the other way counts as inactive or inconclusive. Potency means the concentration at half of the fitted maximal effect.

SMILES | Sfp inh | L3MBTL1 block | HP1b chromo inh | JMJD2A Tudor | G9a block | BAZ2B block
Cn1cc(/C=C/C(=O)c2ccccc2)c2ccccc21 | 50µM* | . | 90% | 43% | 10%[59 µM] | -31%
CC1CC[C@@]2(OC1)OC1CC3C4CC[C@@H]5CC(O)CC[C@@]5(C)C4CC[C@]3(C)C1C2C (stereo partly specified) | 8% | . | . | . | -9%[2.33 µM] | .
Cc1c(NC(=O)c2cc(-c3ccccc3)on2)c(=O)n(-c2ccccc2)n1C | 9% | . | -7% | 100µM* | 12%[59 µM] | 8%
N#C/C(=C\c1cccc(Cl)c1)C(=O)c1ccccc1 | ? | -3% | 12% | -19% | 40µM* | -6%
CCOc1ccc(-c2nnc3ccc(SCC(=O)Nc4cc(C)on4)nn23)cc1 | 10% | 6% | 32% | -8% | -39% | -9%
Cc1cc(OCC(=O)OCC(=O)N(C)c2c(N)n(Cc3ccccc3)c(=O)[nH]c2=O)ccc1Cl | . | 4% | 44% | -12% | 6.3µM* | -4%
COc1ccccc1CNS(=O)(=O)c1ccc2c(c1)NC(=O)C(C)C(=O)N2 (stereo unspecified) | . | . | 22% | -20% | 4%[59 µM] | 3%
Cc1ccc(C(C)(O)CS(=O)(=O)Cc2ccccc2Cl)cc1 (stereo unspecified) | -18% | . | 56% | -2% | 45µM* | 5%
O=C(CSc1nc2c([nH]c3ccccc32)c(=O)n1-c1ccc(F)cc1)NCc1ccc(F)cc1 | . | . | 34%[57 µM] | 3% | -4%[59 µM] | 0%
Cc1c(C(C)(C(=O)O)c2c(C)n(C)c3ccccc23)c2ccccc2n1C | 2% | -6% | . | . | 56%[0.501 µM] | ?
Cn1c(=O)c(N)c2c3c(c(Br)ccc31)C(=O)c1ccccc1-2 | 1% | -27% | 12%[57 µM] | -34% | 4.5µM* | -33%
CC(=O)Nc1ccc(NC(=O)c2ccccc2Nc2ccccc2)cc1 | 5% | . | 9% | -11% | 50µM* | -14%
CCOC(=O)N1CCN(C(=O)CSc2nc(-c3cccc(C)c3)ns2)CC1 | 35µM* | 2% | -5% | 32µM* | 32µM* | -5%
CCOc1ccc(NCc2cc3cc(OC)ccc3[nH]c2=O)cc1 | -1% | -24% | -4% | ? | ? | -27%
Cc1ccc2cccnc2c1NC(=S)NC(=O)c1ccccc1 | 18µM* | -11% | -20% | -21% | ? | -39%
CC(C)(C)c1ccc(OCc2nnc(-c3ccccc3)o2)cc1 | . | . | 188% | 143% | 97%[59 µM] | 151%
CCOC(=O)C1CCCN(C(c2ccccn2)c2c(C)[nH]c3ccccc23)C1 (stereo unspecified) | 45µM* | -5% | 5% | -7% | 1.4µM* | -33%
CCCNC(=O)N1CCN(c2ncccn2)CC1 | -2% | 24%[11.4 µM] | 30% | -8% | 15%[59 µM] | 7%
Cc1ccc(C)c(OCC(=O)NC(Cc2c[nH]c3ccccc23)C(=O)O)c1 (stereo unspecified) | -5% | -15% | 27% | -12% | . | ?
COc1ccc(-c2nc3c(c(SCC(=O)Nc4ccccc4F)n2)Cc2cc(C)ccc2O3)cc1 | . | . | 36% | -13% | -4%[59 µM] | 0%
CCCCN1C(=O)/C(=C/C=C2\N(C)c3ccccc3C2(C)C)SC1=S | -10% | -11% | . | . | ? | 8.9µM*
COc1cccc(N2C(=O)C(CC(=O)Nc3ccccc3)N(C3CCCCC3)C2=O)c1 (stereo unspecified) | 3% | 0% | 29% | -13% | -1% | -18%
CN1CCN(C(=S)C(=O)Nc2ccccc2)CC1 | 50µM* | -13% | 23% | -14% | 36%[12.7 µM] | 5%
Cc1cc(C)c2c(n1)sc1c(=O)n(-c3cc(Cl)ccc3C)nnc12 | . | . | 37% | -11% | -16%[59 µM] | -14%
Cc1cccc(CC(=O)Nc2ccc3nc(N4CCC(C)CC4)cc(C)c3c2)c1 | . | . | 85% | 16% | 18%[59 µM] | 22%
SMILES | Sfp inh | L3MBTL1 block | HP1b chromo inh | JMJD2A Tudor | G9a block | BAZ2B block
Cc1sc2ncn(CC(=O)N3CCN(c4cccc(Cl)c4)CC3)c(=O)c2c1S(=O)(=O)N1CCN(c2ncccn2)CC1 | . | . | 37% | -12% | -2%[59 µM] | -1%
CCOc1ccc(C(C(=O)NC2CCCC2)N(CCCO)C(=O)c2ccc(-c3ccccc3)[nH]2)cc1 (stereo unspecified) | -4% | -17% | -17% | ? | 50µM* | ?
O=[N+]([O-])c1ccc(N2CCN(c3ccc(O)cc3)CC2)cn1 | 56µM* | . | ? | ? | 11µM* | ?
COc1ccccc1NC(=O)CCS(=O)(=O)c1cc2c3c(c1)CCN3C(=O)CC2 | . | . | 11% | ? | 20µM* | -2%
Cc1nnc(NC(=O)CSc2nc3c([nH]c4ccccc43)c(=O)n2-c2ccc(Cl)cc2)s1 | . | . | 17%[57 µM] | -2% | 17%[59 µM] | 2%
CCOc1ccc(NC(=O)C2CCN(C(=O)N3CC(C)Oc4ccc(Cl)cc43)CC2)cc1 (stereo unspecified) | . | . | -10% | ? | ? | 79µM*
COc1ccc(NC(=O)Cn2c(=O)n(Cc3nc(-c4ccccc4)no3)c(=O)c3ccccc32)cc1Cl | . | . | 27% | -11% | -29%[59 µM] | -5%
CC1=NC(=O)C(N=Nc2cccc(C(=O)O)c2)N1c1ccccc1 (stereo unspecified) | -4% | . | -36% | ? | ? | 50µM*
N[C@@H](C(=O)O)c1ccc(C(=O)O)c(O)c1 | 12% | . | . | . | . | .
CCc1noc(C)c1C(=O)Nc1cccc(S(=O)(=O)N2CCCCCC2)c1 | . | -8% | 21% | -9% | 8.9µM* | 5%
C=CCn1c(CSc2nnc(-c3ccccc3)n2C)n[nH]c1=S | ? | 50% | 41% | 10µM* | . | -3%
Cc1ccc(S(=O)(=O)N(CCC(=O)N2CCOCC2)c2ccccc2)cc1 | . | 4% | 15% | -8% | 14µM* | -5%
CC(C)(C)c1ccc(O)c(/C=N\O)c1 | 22% | . | 30% | ? | 29%[59 µM] | -7%
CC(=O)c1ccc(N2CCN(C(=O)NCc3noc4ccc(C)cc34)CC2)cc1 | . | . | 1% | -21% | 0%[59 µM] | -33%
COc1ccccc1OCc1nc(-c2cccc(C)c2)no1 | . | . | 210% | 262% | 195%[59 µM] | 358%
Cc1ccc(C(OCC(O)CNCc2ccc(F)cc2)c2ccccc2)cc1 (stereo unspecified) | ? | . | -34% | 79µM* | ? | 40µM*
COCc1n[nH]c(=S)n1-c1cccc2ccccc12 | -18% | 3% | 17% | 20µM* | 16µM* | 0%
CCCCOc1ccccc1Cn1c(=O)oc2ccccc21 | -10% | 58% | 233% | 105% | 204% | 176%
O=c1c2c(nc3c(-c4ccccc4)c[nH]n13)CCC2 | 5% | 0% | 20% | -10% | -7%[59 µM] | -2%
O=C(Nn1c(-c2ccncc2)nc2ccccc2c1=O)c1ccc(Br)cc1 | 3% | . | 15% | -13% | 15%[59 µM] | -18%
CCOC(=O)N1CCN(c2nc(-c3ccc(F)cc3)cs2)CC1 | -1% | -13% | 11% | -21% | -7%[12.7 µM] | -28%
Cc1ccc(CNC(=O)CSc2ncc3c(n2)-c2cc(Cl)ccc2N(C)S3(=O)=O)cc1 | . | . | 17% | -5% | -15%[59 µM] | 0%
CCOC(=O)c1[nH]c(C)c(CCC(=O)Nc2ccc(C(C)=O)cc2)c1C | . | . | 13%[57 µM] | -28% | 1%[59 µM] | -22%
